Screening results as filed in PubChem BioAssay.
VDR inhibitor: inhibitors of human vitamin D receptor; P11473; VDR-SRC2-3 peptide fluorescence polarization, 2 h; Potency, µM, most hits filed as inhibitors; 0.93% of 400,000 active
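Reagent solutions, kept cold and dark, are dispensed first; compounds are then pinned in at 23 nl, plates briefly spun, and incubated 2 h at ambient temperature. Inhibition of VDR–SRC2-3 peptide binding is read by fluorescence polarization.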
PI5P4Ka inh: inhibitors of human PI5P4K alpha | P48426 | PI5P4Kalpha enzyme, ADP-Glo luminescence, 60 min; hits give low values | max response, % | 1.2% of 330,000 active; active = max response of -50% or lower; inconclusive = between -30% and -50%; inactive = -30% or higher; note: value at the top dose of about 77 µM
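Quantitative HTS of the MLSMR library against PI5P4Kalpha with substrate. ATP added last at 5 microM final; room temperature, 60 minutes. Remaining ATP depleted, ADP converted and read as luminescence.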
TCR act: T cell receptor activation; primary human leukocytes, anti-CD3, IL-2 HTRF, 48 h; Potency, µM (titrated, usually from 9.22 µM), actives largely listed as activators; 330,000 tested, under 10 active
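TCR engagement came from a-CD3 beads alone, with compounds added to primary human leukocytes for 48 hr. Secreted IL-2 bridged europium cryptate- and d2-labelled anti-IL-2 antibodies, giving FRET emission at 665nm after 320nm excitation.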
FEN1 inh: human FEN1 inhibition; P39748; 0.35% of 390,000 active; Recombinant FEN1 flap cleavage, fluorescence, 15 min; Potency, µM (series often up to 114 µM), usual class: inhibitors; AID 588795; note: nearly all actives have a fitted effect of over 65% in size
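Read-out was taken twice, immediately and after 15 min, following addition of 50 nM substrate to 10 nM FEN1 that had sat with test compound for 15 min at room temperature. Curves came from a four-parameter Hill model.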
PLK1 PBD block: blocks phosphopeptide binding to human PLK1 polo-box domain; Potency, µM, usual class: inhibitors; Plk1 PBD binding of FITC phosphopeptide, fluorescence polarization; 2.8% of 360,000 active; P53350; note: series mostly up to about 57 µM; nearly all actives have a fitted effect of over 65% in size
WRN helicase inh: blocks human WRN helicase; Q14191; WRN helicase unwinding, fluorescent forked duplex, kinetic; Potency, µM (top dose mostly 114 µM), hits mostly inhibitors; 0.46% of 360,000 active; note: nearly all actives have a fitted effect of over 55% in size
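Screening of the MLSMR collection measured strand separation of a quenched forked DNA duplex (100 nM) by 20 nM WRN with 2 mM ATP, all final. Compounds were preincubated with enzyme 15 min at room temperature.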
Hits are given with their value; - = inactive; ? = inconclusive; . = no result given; ! = not confirmed by another sample; [ ] = remark or other dose. Sampled rows, rich in hits. Any-hit rate of the full collection: about 3.7%. Unless noted, calls come from the whole dose curve; as a rule, active = well fitted curve in the direction sought with a large enough effect; inconclusive = small, poorly fitted or top-dose-only effect, or another doubt; inactive = no such curve, though single readings can be large; an effect the other way counts as inactive or inconclusive.

SMILES | VDR inhibitor | PI5P4Ka inh | TCR act | FEN1 inh | PLK1 PBD block | WRN helicase inh
CC1CCc2c(sc3[nH]c(=S)n(C)c(=O)c23)C1 (configuration not stated) | ? | - | - | - | 11µM | -
Cn1c2c(c(=O)n(C)c1=O)C(c1cccc(O)c1)CC(=O)N2 (configuration not stated) | - | . | . | - | . | .
CC1=C(C(=O)OCc2ccccc2)C(c2ccccc2)NC(=O)N1CCCC(=O)O (configuration not stated) | - | -76.6 | - | - | - | -
CC(=O)N1CCc2c(sc(NC(=O)CN3C(=O)c4ccccc4C3=O)c2C(N)=O)C1 | - | -77 | - | - | - | -
O=C1c2[nH]nc(-c3ccccc3O)c2C(c2ccc(Cl)cc2)N1CCc1ccccc1 (configuration not stated) | - | . | . | - | . | .
O=C(NNc1cccc(Cl)n1)c1ccccc1CC[N+](=O)[O-] | ? | -78.1 | - | - | ? | ?
O=C1Nc2ccccc2C1=Nc1ccc(S(=O)(=O)Nc2nccs2)cc1 | - | -78.7 | - | 50.1µM | 26.7µM | 20µM
O=C(CCN1CCCCC1)c1ccccc1 | - | . | - | - | 15µM | -
COc1ccccc1NC(=O)CSc1nnc(C2CCCCC2)o1 | - | - | . | - | - | -
O/N=C(/C[n+]1cccc(Br)c1)c1ccc2ccccc2c1 | . | . | . | - | . | .
Cc1cccc(-c2noc(CN(C(=O)COc3ccc(C(C)C)cc3)C(C)C)n2)c1 | - | . | . | - | . | .
O=C(NCCNC(=O)c1ccccc1[N+](=O)[O-])c1ccccc1[N+](=O)[O-] | - | - | - | - | - | -
CCCc1ccccc1OCCNC(C)=O | ? | ? | - | - | 3.36µM | -
Oc1ccc(CN2CCN(Cc3ccccc3)CC2)c2cccnc12 | - | - | . | ? | ? | -
Cc1cccc(C(=O)Nc2cccnc2Cl)c1 | - | - | - | - | 8.4µM | -
CCc1ccc(OCC(=O)Nc2ncn[nH]2)c(Br)c1 | - | . | . | - | . | .
CC(=O)c1cccc(N2C(=NC(=O)CCc3ccccc3)SC3CS(=O)(=O)CC32)c1 (configuration not stated) | - | - | - | - | - | -
N#CC(C#N)=C(N)/C(C#N)=C/c1ccc2[nH]ccc2c1 | 50µM! | . | . | . | . | .
CC(=O)Nc1ccc(S[C@@H](CCN2CC[C@H](O)CCC2=O)c2ccccc2)cc1 | - | - | - | - | 13µM | -
COCC(O)CNc1ccccc1 (configuration not stated) | ? | - | - | - | 24µM | -
CC1=NN(c2ccccc2)C(=O)/C1=C/C=C/c1ccccc1 | ? | - | - | - | ? | -[11.6 µM]
CCC(=O)Nc1ccc(C2C(=O)c3ccccc3C2=O)cc1 | - | - | - | - | 23.8µM | -
O=[N+]([O-])c1cc(Br)c(Nc2ccccc2)c([N+](=O)[O-])c1 | ? | - | - | - | 29.9µM | -
CN(C(=S)NC(=O)c1ccc(Cl)cc1)C1CCCCC1 | - | -98 | - | - | 21µM | -
CC1=C(C(=O)OCc2ccccc2)C(c2cccc3ccccc23)NC(=O)N1CCCC(=O)O (configuration not stated) | - | -85.8 | - | - | - | -
SMILES | VDR inhibitor | PI5P4Ka inh | TCR act | FEN1 inh | PLK1 PBD block | WRN helicase inh
COc1ccc(NC(=O)C2CCN(C(=O)[C@@H]3Cc4ccccc4CN3)CC2)cc1 | - | - | - | - | - | -
Cc1cc(C(=O)COC(=O)c2ccco2)c(C)n1Cc1ccco1 | - | -54.8 | - | - | - | -
CC(C)NS(=O)(=O)c1cc(C(F)(F)F)ccc1/C=C/C(=O)O | . | . | . | - | . | .
CCn1c2ccccc2c2cc(/C=N/n3cn[nH]c3=S)ccc21 | - | . | - | ? | - | -
Cc1cccc(N(C)C(=O)CCNS(=O)(=O)c2ccc3c(c2)CCN3C(=O)C2CC2)c1 | - | . | . | - | . | .
COc1cc(-c2cc(-c3ccc(O)cc3)nc(N)c2C#N)ccc1O | - | -51 | . | ? | - | -
CCCCC(=O)NNC(=S)NC(=O)c1ccc([N+](=O)[O-])cc1 | ? | - | - | - | 24µM | -
Cc1ccc(-n2c(C)cc(-c3csc(N)n3)c2C)cc1 | - | ? | - | - | - | -
O=C(/C=C/c1ccccc1)NC(NC(=S)Nc1ccc(Cl)cc1Cl)C(Cl)(Cl)Cl (configuration not stated) | ? | - | - | - | 13µM | -
